From PubChem BioAssay (EPA / NIEHS) come the findings set out here.

Activity calls are given as the source filed them. Rule for the calls: active = hit-call score of the fitted dose curve at least 0.9, where 1 is the maximum; inactive = score below 0.9.

Sequence of Transcriptional activator Myb (Homo sapiens) (P10242 whole entry, looked up): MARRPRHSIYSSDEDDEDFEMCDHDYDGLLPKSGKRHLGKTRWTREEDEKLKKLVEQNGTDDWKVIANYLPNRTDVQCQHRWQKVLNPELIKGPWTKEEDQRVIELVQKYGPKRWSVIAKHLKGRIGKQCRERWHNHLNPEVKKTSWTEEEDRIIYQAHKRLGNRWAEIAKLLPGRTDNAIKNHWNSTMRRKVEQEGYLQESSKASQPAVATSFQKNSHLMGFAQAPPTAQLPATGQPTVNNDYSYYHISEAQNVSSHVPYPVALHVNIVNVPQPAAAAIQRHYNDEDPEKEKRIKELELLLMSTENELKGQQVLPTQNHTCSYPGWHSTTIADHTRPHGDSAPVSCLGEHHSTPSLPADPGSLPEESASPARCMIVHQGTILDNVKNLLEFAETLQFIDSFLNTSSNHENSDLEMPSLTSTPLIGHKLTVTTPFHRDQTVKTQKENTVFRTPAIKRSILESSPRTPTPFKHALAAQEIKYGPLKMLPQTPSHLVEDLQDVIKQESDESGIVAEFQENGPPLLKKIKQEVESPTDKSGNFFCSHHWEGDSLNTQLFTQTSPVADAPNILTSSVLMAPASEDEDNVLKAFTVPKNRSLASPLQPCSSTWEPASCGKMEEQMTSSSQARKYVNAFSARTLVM

In the assay the target is Transcriptional activator Myb (Homo sapiens) (UniProt P10242). Kind of assay: ATG_Myb_CIS: Attagene CIS-FACTORIAL HepG2 Assay for human Myeloblastosis (Myb) Proto-Oncogene Transcription Factor (AID 2282986). The following applies: HepG2 Attagene CIS-FACTORIAL Myb reporter transcription; actives raise or lower the signal. As to the method:
ATG_CIS is a cell-based, multiplexed-readout assay that uses HepG2, a human liver cell line, with measurements taken at 24 hours after chemical dosing in a 24-well plate.ATG_Myb_CIS is one of 52 assay component(s) measured or calculated from the ATG_CIS assay. It is designed to make measurements of mRNA induction, a form of inducible reporter, as detected with fluorescence intensity signals by Reverse transcription polymerase chain reaction (RT-PCR) and Capillary electrophoresis technology.Data from the assay component ATG_Myb_CIS was analyzed into 1 assay endpoint. This assay endpoint, ATG_Myb_CIS, was analyzed with bidirectional fitting relative to DMSO as the negative control and baseline of activity. Using a type of inducible reporter, measures of mRNA for gain or loss-of-signal activity can be used to understand the reporter gene at the transcription factor-level as they relate to the gene MYB. Furthermore, this assay endpoint can be referred to as a primary readout, because this assay has produced multiple assay endpoints where this one serves a reporter gene function. To generalize the intended target to other relatable targets, this assay endpoint is annotated to the dna binding intended target family, where the subfamily is MYB proteins.
Human liver HepG2 cells are transiently transfected with multiple reporter transcription units (MRTUs) in 6-well plates using FuGene 6 reagent (Roche; 3 ml FuGene/1 mg DNA). The MRTU constructs are regulated by a cis-regulating element (promoter). […] A major difference between the CIS and TRANS system is that in CIS activities of endogenous TFs are measured, whereas the TRANS assay evaluates changes in activities of exogenous, chimeric NR-Gal4 proteins. […] At the end of 24 hour incubation, total RNA was isolated using TriZol reagent (Invitrogen). The isolated RNA is then reverse-transcribed using oligo(dT) primer and Mo-MLV reverse transcriptase (Invitrogen) with DNAse I (Ambion) treatment for 30 min. The one-tenth of the produced cDNA was amplified by PCR using Taq DNA polymerase (Invitrogen) and two reporter sequence-specific primers. The PCR products were fluorescently labeled by primer extension with 6-arboxyfluorescein (6-FAM) 5'-labeled reporter sequence-specific primer (2 min at 95 C, 20 s at 68 C and 10 min at 72 C) and these products were digested with 5U of HpaI (New England Biolabs) for 2h at 37 C. The fragments were purified using Qiaquick PCR columns (Qiagen), analyzed on an ABI 3130xL genetic analyzer (Applied Biosystems) with peak positions identified by using a set of X-rhodamine (ROX)-labeled MapMarker1000 molecular weight standards (BioVentures). The raw capillary electrophoresis data was processed using Attagraph software (Attagene).
In the case of `Cc1ccc(O)cc1`, the call was inactive.

For `CC(C)(O)c1coc(S(=O)(=O)NC(=O)Nc2c3c(cc4c2CCC4)CCC3)c1`, the compound was called inactive.

As to `CCCCC(CC)COC(=O)c1ccc(C(=O)OCC(CC)CCCC)cc1` (stereo not given), the compound was called inactive.

Consider `CCCC(=O)OCC`, for which the compound was called inactive.

Regarding `COc1ccc(/C=C/S(=O)(=O)NC(=O)c2ccc(C)cc2Cl)cc1`, the compound was classed as inactive.

With `COC(=O)c1ccccc1O`, the result was inactive.

`CCOC(=O)COc1ccc2c(c1)CC(NCC(O)c1cccc(Cl)c1)CC2` (stereo not given): the outcome was inactive.

In the case of `Nc1nc2ncc(CNc3ccc(C(=O)N[C@@H](CCC(=O)O)C(=O)O)cc3)nc2c(=O)[nH]1`, the call was inactive.

Consider `O=C1CCCCCN1`, for which the outcome was inactive.

Regarding `CC[C@H]1OC(=O)[C@H](C)[C@@H](O[C@H]2C[C@@](C)(OC)[C@@H](O)[C@H](C)O2)[C@H](C)[C@@H](O[C@@H]2O[C@H](C)C[C@H](N(C)C)[C@H]2O)[C@](C)(O)C[C@@H](C)C(=O)[C@H](C)[C@@H](O)[C@]1(C)O`, the compound was called inactive.

For `Cc1ccc(S(=O)(=O)O)cc1C`, the outcome was inactive.

As for `O=C(O)c1cc(N=Nc2ccc(S(=O)(=O)Nc3ccccn3)cc2)ccc1O`, the result was inactive.

For the compound `CCc1cc(SCc2sc(-c3ccc(C(F)(F)F)cc3)nc2CN2CCN(c3ccc(OC)cc3)CC2)ccc1OCC(=O)O`, the call was inactive.

Regarding `Oc1ccc2c(c1)-c1ccccc1C2`, the compound was classed as inactive.

On to `O=C(O)c1cccc(N(Cc2cccnc2)c2ccc(OC(F)F)c(OC(F)F)c2)c1`, for which the compound was called inactive.

Consider `CNS(=O)(=O)c1cc(C(=O)N2CCC(CCN3C4CCC3CC(n3c(C)nc5ccccc53)C4)(c3cccc(F)c3)CC2)c(Cl)cc1F` (stereo not given), for which the outcome was inactive.

Turning to `CCC(C)(C)C(=O)O[C@H]1C[C@@H](C)C=C2C=C[C@H](C)[C@H](CC[C@@H]3C[C@@H](O)CC(=O)O3)[C@H]21`, the result was inactive.

For the compound `CC1(C)C(=O)N(Br)C(=O)N1Br`, the compound was classed as inactive.

For the compound `NC(=O)NO`, the result was inactive.

Take `CC(C)=CCC/C(C)=C\CO`: the compound was classed as inactive.

For the compound `On1ccccc1=S`, the call was inactive.

Consider `O=C(O)c1cccc(Oc2ccccc2)c1`, for which the compound was classed as inactive.

As to `C=CC(=C)CCC=C(C)C`, the compound was classed as inactive.

For the compound `CN(C)c1ccc(Cc2ccc(N(C)C)cc2)cc1`, the compound was classed as inactive.

For `CC(C)CC(C)(O)C#CC(C)(O)CC(C)C` (stereo not given), the compound was classed as inactive.

Consider `Cn1c(=O)c2c(ncn2C)n(C)c1=O`, for which the compound was called inactive.

In the case of `COCCOc1cc2cc(C(=O)NC3CCN(C(C)C)CC3)n(CC(=O)Nc3ccc(Cl)cn3)c2cn1`, the compound was called inactive.

For `O=C1CCC(N2C(=O)c3ccccc3C2=O)C(=O)N1` (stereo not given), the outcome was inactive.

`CC(=O)OCCC(C)C`: the compound was classed as inactive.

Take `C1=CCCC=CCCC=CCC1`: the outcome was inactive.

In the case of `CCCCCCCCCCCCCCCO`, the compound was called inactive.

Consider `CCCN(C1CCN(C(=O)C2CCNCC2)CC1)[C@@H]1CCc2ccc(OC)cc2C1`, for which the compound was classed as inactive.

As for `CCOc1cccc(-n2cc(C(=O)N3CCN(c4cc(C(=O)O)c5ccccc5c4)CC3)nc2-c2ccc(C)cc2)c1`, the AC50 is 152 µM (active).

Take `O=C1OC(=O)C2C3C=CC(C3)C12` (stereo not given): the compound was classed as inactive.

For the compound `CN(C)c1ccc(N=NS(=O)(=O)O)cc1`, the result was inactive.

For the compound `Fc1ccccc1[C@@H](F)COC1CCC(Nc2ncnc3[nH]ncc23)CC1` (stereo not given in full), the compound was classed as inactive.

In the case of `CCOC(=O)CC(CC(=O)OCC)(OC(C)=O)C(=O)OCC`, the compound was called inactive.

For `CNCc1ccc(NC(=O)c2c[nH]c3c2C(=O)CCC3)cc1`, the call was inactive.

With `Nc1cccc(N)c1`, the compound was classed as inactive.

`O=P(OC(CCl)CCl)(OC(CCl)CCl)OC(CCl)CCl`: the half-maximal activity concentration (AC50) was 144 µM (active).

By AC50 is commonly meant the concentration giving half of the maximal activity seen.
